Assay [1] deals with turtle Thyroid Hormone Receptor, alpha (TRa), gene 101949057. Kind of assay: ATG_trTRa_XSP1: Attagene TRANS-FACTORIAL Multi-Species (XSP1) HepG2 Assay for turtle Thyroid Hormone Receptor, alpha (TRa) (AID 2283806). The method in brief:
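HepG2 cells transiently transfected with GAL4-UAS reporter units and chimeric receptor-Gal4 constructs, with 3 nM 6-alpha-fluorotestosterone present. Reporter mRNA was quantified 24 h after dosing by RT-PCR, 6-FAM labelling and capillary electrophoresis; gain of signal versus DMSO.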

Assay [2] can be described thus: ATG_XTT_Cytotoxicity_XSP1: Cytotoxicity Assessment in the Attagene TRANS-FACTORIAL Multi-Species (XSP1) HepG2 Assay (AID 2283810). The method in brief: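 XTT viability readout taken at 24 hours post-dosing in HepG2 liver cells co-treated with 3 nM 6-alpha-fluorotestosterone. Signal loss relative to DMSO controls reflects cytotoxicity.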
A short description of assay [3]: ATG_M_06_XSP2: Attagene TRANS-FACTORIAL Multi-Species (XSP2) HepG2 Assay for M06 Transcription Factor (Internal Marker) (AID 2283811).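 Further: hits are increases in signal above the DMSO baseline.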 An outline of the steps:
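HepG2 cells transiently transfected with GAL4-UAS multiple reporter units, medium containing 3 nM 6-alpha-fluorotestosterone and 1.5 nM norgestrel; reporter mRNA measured 24 hours post-dosing by RT-PCR and capillary electrophoresis. Internal background marker, gain of signal vs DMSO.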

Assay [4] relates to turtle Estrogen Receptor (ERa), gene 101933533. Nature of the assay: ATG_trERa_XSP2: Attagene TRANS-FACTORIAL Multi-Species (XSP2) HepG2 Assay for turtle Estrogen Receptor (ERa) (AID 2283812).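 Further: human HepG2 liver cells transiently expressing turtle ERa-Gal4 chimeric receptor; actives raise reporter signal above DMSO so AC50 reflects agonist activity.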 The method in brief: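 HepG2 cells transiently transfected with GAL4-UAS reporter units expressing turtle ERa-Gal4 chimera. Reporter mRNA measured after 24 h dosing by RT-PCR, fluorescent labelling and capillary electrophoresis; gain of signal fitted versus DMSO.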

Assay [5] deals with Estrogen receptor beta (Homo sapiens) (UniProt Q92731). Kind of assay: ATG_hERb_XSP2: Attagene TRANS-FACTORIAL Multi-Species (XSP2) HepG2 Assay for human Estrogen Receptor (ERb) (AID 2283813).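 Further: actives raise reporter mRNA above DMSO so AC50 reflects agonist induction.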 The method in brief: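 HepG2 cells transiently transfected with GAL4-UAS reporter units and chimeric human ERb-Gal4, 24 h exposure. Reporter mRNA quantified by RT-PCR with FAM labelling, HpaI digestion and capillary electrophoresis; gain of signal versus DMSO.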
Chain of Estrogen receptor beta (Homo sapiens) (Q92731 whole entry, looked up, the tested form may be a part): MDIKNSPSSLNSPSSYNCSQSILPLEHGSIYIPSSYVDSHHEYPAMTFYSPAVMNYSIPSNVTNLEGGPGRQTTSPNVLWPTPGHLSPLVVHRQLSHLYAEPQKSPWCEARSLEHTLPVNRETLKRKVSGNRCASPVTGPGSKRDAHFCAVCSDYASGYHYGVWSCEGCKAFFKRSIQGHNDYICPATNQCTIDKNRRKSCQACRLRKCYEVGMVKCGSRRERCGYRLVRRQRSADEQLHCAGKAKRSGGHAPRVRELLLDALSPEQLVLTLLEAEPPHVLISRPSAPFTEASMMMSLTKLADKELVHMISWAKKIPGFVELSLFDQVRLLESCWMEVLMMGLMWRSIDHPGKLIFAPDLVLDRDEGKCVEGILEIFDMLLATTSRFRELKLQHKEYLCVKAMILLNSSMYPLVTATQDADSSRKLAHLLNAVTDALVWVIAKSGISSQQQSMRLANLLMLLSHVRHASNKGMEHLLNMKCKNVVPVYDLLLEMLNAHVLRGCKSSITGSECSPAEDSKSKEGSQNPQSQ

Assay [6] concerns the target zebrafish Estrogen Receptor (ER1), esr1 (gene 259252) (UniProt P57717). Nature of the assay: ATG_zfER1_XSP2: Attagene TRANS-FACTORIAL Multi-Species (XSP2) HepG2 Assay for zebrafish Estrogen Receptor (ER1) (AID 2283816). The method in brief: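 HepG2 cells transiently transfected with a GAL4-UAS reporter and a chimeric zebrafish ER1-Gal4 construct, dosed 24 h. Reporter mRNA quantified by RT-PCR, labelling, HpaI digestion and capillary electrophoresis, relative to DMSO.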

In assay [7] the target is chicken Estrogen Receptor (ERa), ESR1 (gene 396099) (UniProt P06212). Kind of assay: ATG_chERa_XSP2: Attagene TRANS-FACTORIAL Multi-Species (XSP2) HepG2 Assay for chicken Estrogen Receptor (ERa) (AID 2283817).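 Further: actives raise reporter signal above DMSO so AC50 reflects ER activation.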 An outline of the steps: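 Transiently transfected HepG2 cells expressing chimeric chicken ERa-GAL4 reporter units, dosed 24 h with 3 nM 6-alpha-fluorotestosterone and 1.5 nM norgestrel present. Reporter mRNA measured by RT-PCR and capillary electrophoresis; gain-of-signal fitted relative to DMSO.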
Chain of chicken Estrogen Receptor (ERa), ESR1 (gene 396099) (P06212 whole entry, looked up, the tested form may be a part): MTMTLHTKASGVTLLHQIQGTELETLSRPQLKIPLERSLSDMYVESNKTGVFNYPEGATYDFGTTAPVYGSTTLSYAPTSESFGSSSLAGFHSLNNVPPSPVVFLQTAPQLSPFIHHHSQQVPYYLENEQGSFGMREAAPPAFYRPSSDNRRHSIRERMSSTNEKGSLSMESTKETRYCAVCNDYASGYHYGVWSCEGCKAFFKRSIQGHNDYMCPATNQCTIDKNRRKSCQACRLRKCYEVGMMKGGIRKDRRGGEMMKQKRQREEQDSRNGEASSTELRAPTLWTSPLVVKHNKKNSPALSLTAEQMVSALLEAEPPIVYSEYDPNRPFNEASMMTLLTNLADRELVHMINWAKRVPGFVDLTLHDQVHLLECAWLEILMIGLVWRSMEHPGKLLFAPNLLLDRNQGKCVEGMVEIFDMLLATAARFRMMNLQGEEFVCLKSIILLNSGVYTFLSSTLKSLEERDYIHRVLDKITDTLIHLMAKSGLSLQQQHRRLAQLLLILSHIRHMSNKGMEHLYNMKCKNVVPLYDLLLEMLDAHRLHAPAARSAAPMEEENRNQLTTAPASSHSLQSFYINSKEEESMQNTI

The subject of assay [8] is frog Estrogen Receptor (ER), gene 398734. Nature of the assay: ATG_frER1_XSP2: Attagene TRANS-FACTORIAL Multi-Species (XSP2) HepG2 Assay for frog Estrogen Receptor (ER) (AID 2283821).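 Further: hits raise reporter mRNA above DMSO baseline so potency means agonist or activator.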 An outline of the steps: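 HepG2 cells transiently transfected with GAL4-UAS reporter units expressing a chimeric frog ER-Gal4 protein; 24 h exposure. Reporter mRNA quantified by RT-PCR, fluorescent labelling and capillary electrophoresis; gain of signal fitted against DMSO baseline.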

Assay [9] concerns zebrafish Estrogen Receptor (ER2b), gene 317733. Kind of assay: ATG_zfER2b_XSP2: Attagene TRANS-FACTORIAL Multi-Species (XSP2) HepG2 Assay for zebrafish Estrogen Receptor (ER2b) (AID 2283823).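 Further: fitted upward as reporter gain over DMSO so potency reflects activation.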 The method in brief:
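Transcriptional induction measured as reporter mRNA (RT-PCR, fluorescent capillary electrophoresis) in transiently transfected HepG2 cells after 24 h dosing; DMSO served as negative control and baseline.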

For assay [10], the target named is Estrogen receptor (Homo sapiens) (UniProt P03372). Kind of assay: ATG_hERa_XSP2: Attagene TRANS-FACTORIAL Multi-Species (XSP2) HepG2 Assay for human Estrogen Receptor (ERa) (AID 2283827). The method in brief:
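HepG2 cells transiently transfected with multiplexed GAL4-UAS reporters driven by chimeric receptor-Gal4 proteins, dosed 24 h with 3 nM 6-alpha-fluorotestosterone and 1.5 nM norgestrel present. Reporter mRNA by RT-PCR and capillary electrophoresis; gain-of-signal fit versus DMSO.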

The test system of assay [11] is frog Estrogen Receptor (ER2), gene 100174814. Nature of the assay: ATG_frER2_XSP2: Attagene TRANS-FACTORIAL Multi-Species (XSP2) HepG2 Assay for frog Estrogen Receptor (ER2) (AID 2283828). The method in brief: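 HepG2 cells transiently transfected with multiplexed GAL4-UAS reporter units expressing chimeric frog ER2–Gal4 protein; reporter mRNA measured 24 h after chemical dosing by RT-PCR, fluorescent labeling and capillary electrophoresis. Gain-of-signal fitted relative to DMSO baseline.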

Assay [12] concerns the target Peroxisome proliferator-activated receptor gamma (Homo sapiens) (UniProt P37231). Kind of assay: ATG_hPPARg_XSP2: Attagene TRANS-FACTORIAL Multi-Species (XSP2) HepG2 Assay for human Peroxisome Proliferator-activated Receptor gamma (PPARg) (AID 2283829).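 Further: actives raise reporter mRNA above DMSO so AC50 reflects PPARg activation.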 An outline of the steps:
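Human HepG2 cells carried transiently transfected Gal4 reporter units and were treated with chemical for 24 h alongside androgen-receptor stimulants (3 nM 6-alpha-fluorotestosterone, 1.5 nM norgestrel). Reporter transcripts were detected by RT-PCR with capillary electrophoresis, analysed in the positive direction against DMSO.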

For assay [13], the target named is mouse Peroxisome Proliferator-activated Receptor gamma (PPARg), Pparg (gene 19016) (UniProt P37238). Kind of assay: ATG_mPPARg_XSP2: Attagene TRANS-FACTORIAL Multi-Species (XSP2) HepG2 Assay for mouse Peroxisome Proliferator-activated Receptor gamma (PPARg) (AID 2283830).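 Further: hits are gains in reporter mRNA above DMSO so AC50 marks activation.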 An outline of the steps:
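HepG2 cells transiently transfected with GAL4-UAS reporter units for chimeric NR-Gal4 proteins including mouse PPARg, exposed 24 h; medium contained 3 nM 6-alpha-fluorotestosterone and 1.5 nM norgestrel. Reporter mRNA quantified by RT-PCR, HpaI digestion and capillary electrophoresis, vs DMSO.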

Assay [14] has as its target Nuclear receptor subfamily 1 group I member 2 (Mus musculus) (UniProt O54915). Nature of the assay: ATG_mPXR_XSP2: Attagene TRANS-FACTORIAL Multi-Species (XSP1) HepG2 Assay for mouse Pregnane X Receptor (PXR) (AID 2283831). An outline of the steps:
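Fluorescence signals from capillary electrophoresis of RT-PCR-amplified reporter mRNA give the readout, gain-of-signal versus DMSO. Transfected HepG2 cells, 24 h dosing, medium contained 3 nM 6-alpha-fluorotestosterone and 1.5 nM norgestrel.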

For assay [15], the system named is zebrafish Peroxisome Proliferator-activated Receptor gamma (PPARg), gene 557037. Kind of assay: ATG_zfPPARg_XSP2: Attagene TRANS-FACTORIAL Multi-Species (XSP2) HepG2 Assay for zebrafish Peroxisome Proliferator-activated Receptor gamma (PPARg) (AID 2283833).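 Further: actives increase reporter signal over DMSO so AC50 reflects activation.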 The method in brief: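 HepG2, transient MRTU transfection, 24 h compound; zfPPARg-GAL4 reporter mRNA by RT-PCR + capillary electrophoresis; gain-of-signal vs DMSO.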

In assay [16] the test system is turtle Thyroid Hormone Receptor, alpha (TRa), gene 101949057. Kind of assay: ATG_trTRa_XSP2: Attagene TRANS-FACTORIAL Multi-Species (XSP1) HepG2 Assay for turtle Thyroid Hormone Receptor, alpha (TRa) (AID 2283834).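 Further: hits raise reporter mRNA over the DMSO baseline so AC50 marks activators.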 The method in brief: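 Multiplexed TRANS reporter assay; HepG2 carrying NR-Gal4 constructs treated 24 h. mRNA of the GAL4-UAS reporter quantified via labelled RT-PCR fragments on a genetic analyzer, vs DMSO negative control.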

The subject of assay [17] is zebrafish Estrogen Receptor (ER2a), gene 317734. Kind of assay: ATG_zfER2a_XSP2: Attagene TRANS-FACTORIAL Multi-Species (XSP2) HepG2 Assay for zebrafish Estrogen Receptor (ER2a) (AID 2283818).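 Further: hits raise reporter mRNA so AC50 reflects activation of zebrafish ER2a.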 The method in brief: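 HepG2 cells transiently transfected with GAL4-UAS reporter units and chimeric zebrafish ER2a-Gal4, exposed 24 h; medium contains 3 nM 6-alpha-fluorotestosterone and 1.5 nM norgestrel. Reporter mRNA quantified by RT-PCR, HpaI digestion, capillary electrophoresis; gain versus DMSO.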

The test system of assay [18] is chicken Androgen Receptor (AR), gene 422165. Nature of the assay: ATG_chAR_XSP2: Attagene TRANS-FACTORIAL Multi-Species (XSP2) HepG2 Assay for chicken Androgen Receptor (AR) (AID 2283819).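 Further: hits raise reporter mRNA above DMSO so potency is for activation.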 The method in brief:
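HepG2 cells transiently transfected with chicken AR–GAL4 chimeric reporter constructs, stimulated with 3 nM 6-alpha-fluorotestosterone plus 1.5 nM norgestrel, dosed 24 h. Reporter mRNA quantified by RT-PCR and capillary electrophoresis; gain of signal fitted versus DMSO.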

In assay [19] the target is zebrafish Thyroid Hormone Receptor alpha (TRa), thraa (gene 30670) (UniProt Q98867). Kind of assay: ATG_zfTRa_XSP2: Attagene TRANS-FACTORIAL Multi-Species (XSP1) HepG2 Assay for zebrafish Thyroid Hormone Receptor alpha (TRa) (AID 2283832).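 Further: actives raise zebrafish TRa-Gal4 reporter transcript above DMSO baseline.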 The method in brief: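 HepG2 cells transiently transfected with multiplexed GAL4-UAS reporter units expressing chimeric NR-Gal4 proteins; 24 h after dosing, reporter mRNA measured by RT-PCR, FAM labelling, HpaI digestion and capillary electrophoresis; gain of signal versus DMSO baseline.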
Chain of zebrafish Thyroid Hormone Receptor alpha (TRa), thraa (gene 30670) (Q98867 whole entry, looked up, the tested form may be a part): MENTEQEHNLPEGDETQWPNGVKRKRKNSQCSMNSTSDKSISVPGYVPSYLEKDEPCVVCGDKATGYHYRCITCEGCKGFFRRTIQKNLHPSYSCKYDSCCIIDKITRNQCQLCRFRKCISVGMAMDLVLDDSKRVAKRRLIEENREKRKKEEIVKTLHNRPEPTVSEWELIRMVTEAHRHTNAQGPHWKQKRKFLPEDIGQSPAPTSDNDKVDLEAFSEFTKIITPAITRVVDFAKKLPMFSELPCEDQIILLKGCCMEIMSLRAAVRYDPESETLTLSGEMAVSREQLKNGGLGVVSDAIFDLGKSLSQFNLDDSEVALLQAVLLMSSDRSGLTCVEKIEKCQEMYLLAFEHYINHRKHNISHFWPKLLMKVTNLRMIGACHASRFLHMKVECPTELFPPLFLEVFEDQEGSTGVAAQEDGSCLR

Assay [20] deals with zebrafish Androgen Receptor (AR), gene 100005148. Nature of the assay: ATG_zfAR_XSP2: Attagene TRANS-FACTORIAL Multi-Species (XSP2) HepG2 Assay for zebrafish Androgen Receptor (AR) (AID 2283825).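 Further: hits raise reporter mRNA above DMSO so AC50 reflects agonist-type gain.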 The method in brief:
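Zebrafish AR–GAL4 chimera transiently expressed with GAL4-UAS reporter in HepG2 cells, co-stimulated with 3 nM 6-alpha-fluorotestosterone and 1.5 nM norgestrel; 24 h dosing, reporter mRNA read by RT-PCR/capillary electrophoresis versus DMSO.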

The structures appear in SMILES notation. Several values for one entry are separate records, joined by “and”; a condition that tells them apart may be missing. Identical values can stand only once. Results filed as inconclusive are left out. More than one record can exist for a structure, and the calls need not agree. Activity calls are given as the source filed them. How the source made its calls: active means hit-call score of the fitted dose curve at least 0.9, where 1 is the maximum; inconclusive means response in the unintended direction; inactive means score below 0.9.

As usually defined, the AC50 is the concentration giving half of the maximal activity seen.

Chain of Nuclear receptor subfamily 1 group I member 2 (Mus musculus) (O54915 whole entry, looked up): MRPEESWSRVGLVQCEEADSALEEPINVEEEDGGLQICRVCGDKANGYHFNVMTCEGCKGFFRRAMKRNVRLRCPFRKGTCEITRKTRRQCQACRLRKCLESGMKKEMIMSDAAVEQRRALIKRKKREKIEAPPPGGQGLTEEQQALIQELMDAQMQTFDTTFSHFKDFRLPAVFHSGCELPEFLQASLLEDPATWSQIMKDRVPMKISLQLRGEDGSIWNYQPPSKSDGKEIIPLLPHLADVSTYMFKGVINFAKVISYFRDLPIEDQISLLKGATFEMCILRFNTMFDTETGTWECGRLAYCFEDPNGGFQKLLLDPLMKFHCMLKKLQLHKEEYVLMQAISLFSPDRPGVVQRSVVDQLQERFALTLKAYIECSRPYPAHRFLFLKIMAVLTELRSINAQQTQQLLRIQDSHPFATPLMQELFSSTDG
Chain of mouse Peroxisome Proliferator-activated Receptor gamma (PPARg), Pparg (gene 19016) (P37238 whole entry, looked up, the tested form may be a part): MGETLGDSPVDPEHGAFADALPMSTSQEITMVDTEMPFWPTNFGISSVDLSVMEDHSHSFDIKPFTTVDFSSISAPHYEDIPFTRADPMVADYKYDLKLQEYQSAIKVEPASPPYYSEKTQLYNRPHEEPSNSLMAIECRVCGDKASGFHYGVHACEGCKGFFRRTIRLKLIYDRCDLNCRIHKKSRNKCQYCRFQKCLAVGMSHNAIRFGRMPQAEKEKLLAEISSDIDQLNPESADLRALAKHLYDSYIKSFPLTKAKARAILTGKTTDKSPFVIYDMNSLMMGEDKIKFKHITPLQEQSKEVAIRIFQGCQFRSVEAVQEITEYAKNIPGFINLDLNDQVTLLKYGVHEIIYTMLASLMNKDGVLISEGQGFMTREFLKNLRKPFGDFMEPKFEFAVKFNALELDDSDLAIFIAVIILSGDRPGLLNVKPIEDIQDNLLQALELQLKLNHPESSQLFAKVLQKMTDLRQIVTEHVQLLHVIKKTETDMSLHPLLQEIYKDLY
Chain of zebrafish Estrogen Receptor (ER1), esr1 (gene 259252) (P57717 whole entry, looked up, the tested form may be a part): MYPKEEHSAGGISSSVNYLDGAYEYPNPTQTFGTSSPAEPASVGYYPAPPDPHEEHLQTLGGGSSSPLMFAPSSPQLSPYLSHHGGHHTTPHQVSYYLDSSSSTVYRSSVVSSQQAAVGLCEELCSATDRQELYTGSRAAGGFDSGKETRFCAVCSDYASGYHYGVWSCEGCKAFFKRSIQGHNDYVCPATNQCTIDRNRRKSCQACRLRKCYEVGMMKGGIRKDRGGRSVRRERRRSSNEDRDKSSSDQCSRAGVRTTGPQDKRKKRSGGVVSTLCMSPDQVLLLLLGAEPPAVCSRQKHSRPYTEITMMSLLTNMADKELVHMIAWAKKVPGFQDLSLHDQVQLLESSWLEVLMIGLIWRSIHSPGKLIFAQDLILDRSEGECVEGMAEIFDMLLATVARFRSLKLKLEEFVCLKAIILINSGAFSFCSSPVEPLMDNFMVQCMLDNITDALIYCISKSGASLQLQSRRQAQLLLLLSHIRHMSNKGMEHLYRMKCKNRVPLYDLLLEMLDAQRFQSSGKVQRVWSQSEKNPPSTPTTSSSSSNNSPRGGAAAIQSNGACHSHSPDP
Chain of Estrogen receptor (Homo sapiens) (P03372 whole entry, looked up, the tested form may be a part): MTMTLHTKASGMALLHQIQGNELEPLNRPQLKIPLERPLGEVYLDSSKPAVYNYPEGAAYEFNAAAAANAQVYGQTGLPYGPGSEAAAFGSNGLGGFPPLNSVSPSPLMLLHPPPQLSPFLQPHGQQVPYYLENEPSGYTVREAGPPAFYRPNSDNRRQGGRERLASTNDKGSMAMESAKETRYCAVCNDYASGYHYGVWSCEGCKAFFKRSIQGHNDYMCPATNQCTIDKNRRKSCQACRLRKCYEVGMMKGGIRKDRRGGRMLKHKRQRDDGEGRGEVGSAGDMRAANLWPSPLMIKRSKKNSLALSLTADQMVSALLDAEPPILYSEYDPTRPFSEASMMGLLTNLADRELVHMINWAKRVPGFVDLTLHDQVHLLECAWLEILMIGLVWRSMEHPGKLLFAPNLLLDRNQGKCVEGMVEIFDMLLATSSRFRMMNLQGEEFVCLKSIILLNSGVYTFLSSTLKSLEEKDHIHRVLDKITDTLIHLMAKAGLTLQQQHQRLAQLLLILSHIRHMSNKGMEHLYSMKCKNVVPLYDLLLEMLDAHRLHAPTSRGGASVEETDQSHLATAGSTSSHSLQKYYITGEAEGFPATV
Chain of Peroxisome proliferator-activated receptor gamma (Homo sapiens) (P37231 whole entry, looked up, the tested form may be a part): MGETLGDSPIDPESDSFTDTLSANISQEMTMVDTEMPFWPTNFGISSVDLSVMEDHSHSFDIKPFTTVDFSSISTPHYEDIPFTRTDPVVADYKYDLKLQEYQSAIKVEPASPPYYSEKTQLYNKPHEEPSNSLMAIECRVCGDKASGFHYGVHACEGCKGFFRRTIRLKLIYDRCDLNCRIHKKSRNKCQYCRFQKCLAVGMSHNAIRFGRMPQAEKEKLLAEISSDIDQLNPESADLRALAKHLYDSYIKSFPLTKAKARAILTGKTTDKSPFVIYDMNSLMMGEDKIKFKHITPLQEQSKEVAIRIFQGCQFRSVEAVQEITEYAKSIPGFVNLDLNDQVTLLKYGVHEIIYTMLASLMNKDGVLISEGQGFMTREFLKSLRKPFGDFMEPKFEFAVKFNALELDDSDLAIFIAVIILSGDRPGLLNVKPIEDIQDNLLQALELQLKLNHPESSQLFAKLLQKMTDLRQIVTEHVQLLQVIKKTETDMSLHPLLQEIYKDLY

For `C(=C(c1ccccc1)c1ccccc1)c1ccccc1`, the result in assay [1], in assay [2], in [3], in [5], in assay [6] and in assay [8] was inactive. Moreover, the molecule was called inactive in [12], in assay [13], in assay [14], in assay [15] and in assay [16]. Also, the AC50 in assay [4] was 39.9 nM (active); in [7], 29.1 nM (active); in assay [9], 165 nM (active); in assay [10], 46.1 nM (active); in [11], 25.3 nM (active).
Take `c1ccc(B(c2ccccc2)c2ccccc2)cc1`: the outcome in [3], in assay [18], in [19] and in assay [16] was inactive. Also, the AC50 was 4.9 µM (active) and 7.88 µM (active) in [4]; 59.7 µM (active) and 22 µM (active) in assay [6]; 5.78 µM (active) and 3.86 µM (active) in [7]; 7.9 µM (active) and 9.53 µM (active) in assay [17]; 7.06 µM (active) and 7.56 µM (active) in [8]; 18.1 µM (active) and 10.8 µM (active) in assay [9]. For the same molecule, the AC50 is 7.53 µM (active) and 3.43 µM (active) in assay [10]; 6.89 µM (active) and 5.72 µM (active) in [11]; 60.6 µM (active) and 40.8 µM (active) in [12]; 65.6 µM (active) and 45.9 µM (active) in assay [13]; 1.27 µM (active) and 4.39 µM (active) in [14]; 100 µM (active) in assay [15].
Regarding `C#C[C@]1(O)CC[C@H]2[C@@H]3CCc4cc(OC)ccc4[C@H]3CC[C@@]21C`, the call in assay [3], in assay [12], in [14], in assay [19] and in [16] was inactive. The AC50 in assay [4] was 0.21 nM (active) and 0.082 nM (active); in assay [6], 10.2 nM (active) and 3.1 nM (active); in assay [7], 0.189 nM (active) and 0.519 nM (active); in assay [17] it was 0.272 nM (active) and 0.0819 nM (active); in assay [8], 0.598 nM (active) and 0.0823 nM (active); in assay [9], 1.1 nM (active) and 0.373 nM (active). The AC50 in assay [10] is 0.111 nM (active) and 0.0826 nM (active); in [11] it was 3.94 nM (active) and 1.23 nM (active).
Take `O=C(OCCOCCOCCOC(=O)c1ccccc1)c1ccccc1`: the molecule was called inactive in assay [3], in assay [4], in assay [6], in assay [7], in assay [18] and in assay [8]. The molecule was called inactive in assay [9], in assay [20], in assay [10], in assay [11], in assay [12] and in [13]. The molecule was classed as inactive in assay [19], in [15] and in [16]. Besides, the half-maximal activity concentration (AC50) in assay [9] is 153000 nM (active); in assay [10] it was 26700 nM (active); in [12], 46.3 µM (active); in assay [13] it was 58.5 µM (active); in [14], 22.8 µM (active).

Values taken from PubChem BioAssay (EPA / NIEHS).
